# From PubChem
# Compounds with a hit are over-represented: about 0.97% of the library has one in this group of screens.
# B2AR ag – agonists of human beta-2 adrenergic receptor inducing internalization | P07550 | Am2.2-beta2AR cells, FAP receptor internalization, flow cytometry | response, % (test concentration not listed) | actives 0.43% (n = 340,000) | AID 504454;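 active = response above a set limit, near 3 SD of response in nonfluorescent compounds, cut at about 42% in these data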
# Target sequence (P07550 whole entry, looked up): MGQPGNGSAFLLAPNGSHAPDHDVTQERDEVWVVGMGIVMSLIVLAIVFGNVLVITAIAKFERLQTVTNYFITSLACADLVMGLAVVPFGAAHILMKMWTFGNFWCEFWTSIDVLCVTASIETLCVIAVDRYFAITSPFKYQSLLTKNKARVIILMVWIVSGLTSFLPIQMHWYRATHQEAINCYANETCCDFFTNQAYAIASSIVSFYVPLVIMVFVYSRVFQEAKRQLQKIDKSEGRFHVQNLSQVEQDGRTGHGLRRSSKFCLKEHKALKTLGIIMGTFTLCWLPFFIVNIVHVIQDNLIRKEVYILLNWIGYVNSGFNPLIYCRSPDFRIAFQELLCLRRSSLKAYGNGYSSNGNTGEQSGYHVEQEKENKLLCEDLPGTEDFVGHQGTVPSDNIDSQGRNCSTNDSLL
# A1 inh – inhibitors of the anti-apoptotic protein A1, read as caspase activation | caspase activation, % (concentration not given with the values) | MEF A1-2A-BIM cells, Caspase-Glo 3/7 luminescence, 3 h; percent of clofoctol response, vehicle zero | AID 2462 | actives 0.066% (n = 330,000);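 active = over half of replicate activation scores above 10%, or exactly half above 10 with the replicate mean above 10; inconclusive = replicate mean below 10 yet half the replicates above 10; inactive = over half of replicates below 10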
# NOD2 RIPK2 PPI – inhibitors of human NOD2-RIPK2 interaction; O43353; CHO BLA complementation NOD2-RIPK2, CCF4 ratio; inhibition, % at 4.98 µM; actives 0.38% (n = 360,000); in the data active = inhibition above about 21%;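 also: 0% = vehicle only and 100% = reference blocker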
# TLR4 MyD88 comp – TLR4-MyD88 interaction inhibition in cells; inhibition, % at 8.4 µM; actives 0.18% (n = 200,000); HeLa CL3-4 TLR4/MyD88 BLA complementation, FRET ratio; in the data active = inhibition above about 25%;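 also: 0% = vehicle and 100% = reference inhibitor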
# NTR1 agonist – NTR1 (human) agonism. NTR1-U2OS beta-arrestin-GFP spot imaging, agonist mode. actives 0.17% (n = 330,000). AID 493036. P30989. activation, % at 20 µM;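 active = activation at or above 40% of the spot to cytoplasm intensity ratio, with at least 20 cells analyzed; inconclusive = wells under 20 cells, flagged as cytotoxic or low count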;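 also: 0% = DMSO without peptide and 100% = 100 nM NTR1 peptide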
# TLR9-MyD88 block – blocks human TLR9 binding to MyD88 | CHO BLA complementation TLR9-MyD88, CCF4 FRET ratio | AID 504734 | inhibition, % at 4.98 µM | actives 0.21% (n = 340,000) | Q9NR96+Q99836;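 active = inhibition above the mean over all tested compounds plus 3 SD, cut at about 21% in these data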;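 also: 0% = DMSO only wells and 100% = clavulanate BLA inhibitor control wells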
# TLR9-MyD88 conf – TLR9-MyD88 interaction inhibition, confirmation; shares compounds with TLR9-MyD88 block; inhibition, % at 4.98 µM; CHO TLR9/MyD88 BLA complementation, CCF4 FRET ratio; actives 51% (n = 680); AID 540250;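 active = mean inhibition across three repeats above about 21% taken from the earlier screen, limit read from the data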;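 also: blue over green emission ratio reports constitutive TLR9 MyD88 association via BLA complementation; 0% = DMSO vehicle wells and 100% = clavulanate BLA inhibitor wells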
# BLA counter-1 – non-selective beta-lactamase inhibitors in TLR9-MyD88 counter-screen | shares compounds with TLR9-MyD88 block | CHO-BLA cells, CCF4 FRET ratio, BLA reporter | inhibition, % at 4.98 µM | actives 7% (n = 680) | AID 540251;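 active = mean inhibition above a 50% cutoff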;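 also: counterscreen of TLR9-MyD88 hits on CMV-driven BLA in CHO-K1 cells; 0% = DMSO alone and 100% = clavulanate blocking BLA; higher means less blue over green ratio so more BLA blockade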
# TLR9 CHO tox – CHO cell toxicity counter-screen for TLR9-MyD88 inhibitors; shares compounds with TLR9-MyD88 block; actives 39% (n = 680); inhibition, % at 4.98 µM; TLR9-MyD88 CHO cells cytotoxicity, luminescence; in the data active = inhibition above about 11%
# NOD2 RIPK2 conf – NOD2-RIPK2 interaction inhibition confirmed; CHO cells, NOD2-RIPK2 BLA complementation, CCF4 FRET; AID 624370; actives 70% (n = 1,200); inhibition, % at 4.98 µM; shares compounds with NOD2 RIPK2 PPI;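 active = mean inhibition across replicates above a set limit taken from the earlier primary screen, cut at about 21% in these data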;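 also: 0% = DMSO-only wells and the high end = clavulanate BLA-blocked wells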
# BLA counter-2 – hits BLA reporter in NOD2-RIPK2 inhibitor counterscreen; shares compounds with NOD2 RIPK2 PPI; CHO BLA reporter, CCF4 FRET ratio; inhibition, % at 4.98 µM; actives 57% (n = 1,200);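 active = mean inhibition above the low-control mean inhibition plus three low-control SD, cut at about 11% in these data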;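 also: 0% = DMSO only wells and 100% = clavulanate high control wells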
# Starred values were filed as active, the others as inactive; u = inconclusive; x = not tested or not shown.
SMILES,B2AR ag,A1 inh,NOD2 RIPK2 PPI,TLR4 MyD88 comp,NTR1 agonist,TLR9-MyD88 block,TLR9-MyD88 conf,BLA counter-1,TLR9 CHO tox,NOD2 RIPK2 conf,BLA counter-2
N#CC1=C(N)Oc2cc(O)c(Cl)cc2C1c1ccccc1F (stereo not given),-10.0,-0.1,1.3,x,-0.6,22.4*,2.0,4.8,-1.9,x,x
COc1cccc(-c2cnc(C(O)c3ccc(C)cc3)[nH]2)c1 (stereo not given),x,x,0.1,x,x,x,x,x,x,x,x
COc1cccc(N(C(=O)c2snc(C(N)=O)c2N)C(C(=O)NCC2CCCO2)c2ccc(F)cc2)c1 (stereo not given),-1.4,0.8,-9.0,x,0.9,5.3,x,x,x,x,x
Cn1c(=N)n(CC(=O)c2ccc(F)cc2)c2ccccc21,-7.0,-2.1,-4.0,x,0.7,0.2,x,x,x,x,x
O=C(C1=C(O)C(=O)N(CCN2CCOCC2)C1c1cccc(Br)c1)c1cc2ccccc2o1 (stereo not given),26.8,-0.5,-7.6,x,1.9,-4.7,x,x,x,x,x
NC(Cc1ccccc1)c1csc(Nc2nncc3ccccc23)n1 (stereo not given),x,x,15.0,x,x,x,x,x,x,x,x
CC1(C(=O)N/N=C/c2ccccc2)CC1(Br)Br (stereo not given),1.9,-0.1,0.5,0.7,1.5,1.1,x,x,x,x,x
COc1cc(/C=C/C(=O)/C=C(O)/C=C/c2ccc(O)c(OC)c2)ccc1O,-102.2,-0.1,53.5*,x,7.3,28.0*,29.9*,27.6,6.0,55.4*,56.9*
Cc1ccc(C(=O)N/C(=C/c2ccc(-c3ccc([N+](=O)[O-])cc3)o2)C(=O)NCCCN(C)C)cc1,-91.4,0.3,47.6*,x,-1.1,41.4*,33.2*,28.1,5.5,56.9*,54.6*
O=c1c(Cl)c(Cl)cnn1Cc1nnc(-c2ccccc2Br)o1,10.6,x,27.0*,11.2,17.7,21.0*,29.2*,14.4,100.8*,45.5*,10.7*
O=C(Sc1nnnn1C1CCCCC1)c1cccs1,x,0.1,x,-2.2,-0.3,x,x,x,x,x,x
Cc1cccc(C(C(=O)NC2CCCC2)N(Cc2cccnc2)C(=O)c2csnn2)c1 (stereo not given),-1.1,-0.1,-13.4,x,0.7,6.9,x,x,x,x,x
Nc1cc2sc(-c3ccc(C(=O)O)cc3)nc2cc1Cl,1.1,-0.3,35.1*,5.5,2.8,24.2*,9.7,10.9,14.1*,32.0*,39.7*
CCCOc1cc(N(CC)CC)ccc1/C=C(/C#N)c1nc2ccc(C)cc2[nH]1,-452.5,-0.2,34.0*,23.2,-0.8,21.0*,16.3,16.9,-4.5,35.0*,36.5*
COc1ccc(NC(=O)/C(Cl)=C(/Cl)S(=O)Cc2ccccc2)cn1 (stereo not given),50.1*,-3.7,92.2*,8.8,1.3,42.7*,48.7*,32.2,98.7*,92.1*,30.0*
CCCCN(C)C(=O)C1CCC(CNS(=O)(=O)c2ccc3c(c2)CC(C)N3C(=O)C2CC2)CC1 (stereo not given),-18.2,0.1,3.8,x,-0.2,-4.5,x,x,x,x,x
COc1cc(/C=C/C(=O)c2ccc3c(c2)OCO3)cc(Cl)c1O,20.9,0.4,11.1,x,1.9,21.9*,15.8,19.6,3.2,x,x
O=C(CN1C(=O)NC2(CCCCC2)C1=O)Oc1ccc2c(C(F)(F)F)cc(=O)oc2c1,4.9,0.8,67.2*,x,2.3,42.7*,35.6*,40.3,-1.7,62.7*,66.6*
COc1ccc(-c2cc3ccc(O)cc3oc2=O)cc1,3.4,-14.5,38.9*,x,3.5,21.5*,17.5,26.2,1.4,42.7*,51.8*
Cc1ccsc1/C=C1\Oc2cc(O)ccc2C1=O,x,x,49.8*,x,x,24.9*,16.4,21.2,1.5,40.4*,52.5*
Cc1ccc(S(=O)(=O)/C(C#N)=C/c2c[nH]c3ccccc23)cc1,9.1,-0.1,12.6,-7.0,19.0,3.4,x,x,x,x,x
COc1ccc(NS(=O)(=O)c2cccc(C(=O)NNC(=O)c3ccc(Br)o3)c2)cc1,5.8,-0.1,-0.3,x,0.8,-3.1,x,x,x,x,x
CC1CCCN(S(=O)(=O)c2ccc3c(c2)C(C)(C)C(=O)N3C)C1 (stereo not given),1.9,-0.8,-7.6,x,0.7,0.9,x,x,x,x,x
C=CCn1c(-c2cccc(Cl)c2)n[nH]c1=S,1.2,-1.2,-13.2,-5.5,0.1,4.5,x,x,x,x,x
Cc1ccc(C2C=C(c3ccccc3)Nc3ncnn32)cc1 (stereo not given),-7.5,0.0,47.5*,x,-2.1,36.7*,6.0,5.4,3.0,16.2,17.5*
SMILES,B2AR ag,A1 inh,NOD2 RIPK2 PPI,TLR4 MyD88 comp,NTR1 agonist,TLR9-MyD88 block,TLR9-MyD88 conf,BLA counter-1,TLR9 CHO tox,NOD2 RIPK2 conf,BLA counter-2
COc1ccc2nc(C)cc(NCc3ccc(F)cc3)c2c1,-402.1,0.5,24.4*,x,4.7,38.0*,21.6*,18.1,29.7*,44.9*,44.3*
N#Cc1ccc(-c2ccco2)nc1SCC(=O)c1ccc(Cl)cc1,-76.2,0.6,14.9,29.6*,1.3,28.2*,25.3*,25.2,8.2,x,x
O=c1nc2c(O)cccn2c2c1c(=O)[nH]c1ccccc12,-9.9,x,29.2*,10.1,x,21.9*,8.4,8.3,-1.8,33.3*,27.2*
CC(C)(C)c1ccc(C(=O)NCCN2CCOCC2)cc1,-0.1,0.0,6.0,x,0.6,-4.8,x,x,x,x,x
Cc1ccc(-n2c(=O)c3sccc3n(CC(=O)NCC3CCCO3)c2=O)cc1F (stereo not given),-8.4,-0.6,4.2,x,-0.9,1.9,x,x,x,x,x
Nc1cccc2c1C(=O)N(CCOc1ccc(F)cc1)C2=O,-3.8,-4.5,22.1*,x,-0.2,23.2*,15.5,17.7,3.2,33.3*,43.6*
CCCCCCCCCCn1cc(C(C)=O)c(=O)[nH]c1=O,1.6,-0.2,-5.6,10.1,1.7,-4.8,x,x,x,x,x
O=C1NC2CCCCC2C(=O)N1OS(=O)(=O)c1ccccc1 (stereo not given),3.2,x,-8.3,x,x,-13.0,x,x,x,x,x
CC(=O)Oc1ccc(-c2cc3ccccc3oc2=O)cc1,-2.8,-1.8,2.7,x,0.4,-12.8,x,x,x,x,x
C1=C(c2ccc(-c3ccccc3)cc2)Nc2ncnn2C1c1ccco1 (stereo not given),4.2,x,38.8*,1.0,x,27.3*,7.0,1.2,2.4,5.0,2.6
